A selection: hits, their analogues and other compounds. The true share with any hit is near 9.9%.
KDM4E inh: inhibitors of human JMJD2E histone demethylase. Potency, µM (highest dose often 57.1 µM), without a hit: at the highest dose activity change, negative = inhibition, usual class: inhibitors. 230,000 compounds, 1.6% hits. AID 2147. JMJD2E catalytic domain, FDH-coupled NADH fluorescence (FDH is formaldehyde dehydrogenase);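 also: 0% = wells with enzyme and -100% = buffer wells without enzyme; nearly all actives have a fitted effect of over 50% in size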
Target sequence (B2RXH2 1-337 limits assumed): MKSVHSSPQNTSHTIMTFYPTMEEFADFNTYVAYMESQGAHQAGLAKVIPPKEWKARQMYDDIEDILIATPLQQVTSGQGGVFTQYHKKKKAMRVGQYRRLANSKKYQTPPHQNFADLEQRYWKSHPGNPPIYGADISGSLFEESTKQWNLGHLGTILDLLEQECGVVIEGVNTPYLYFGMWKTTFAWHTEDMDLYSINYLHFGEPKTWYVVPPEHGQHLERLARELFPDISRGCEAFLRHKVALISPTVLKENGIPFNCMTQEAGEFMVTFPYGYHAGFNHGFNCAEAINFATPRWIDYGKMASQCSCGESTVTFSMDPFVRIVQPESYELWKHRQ
Tau fluor counter: counter-screen for tau fibril formation inhibitors | Potency, µM (highest dose often 57.7 µM), inactives show at the highest dose activity change, negative = decrease | 280,000 compounds, 0.93% hits | tau K18 P301L Alexa594 fluorescence, heparin fibrillization; active = well fitted curve in the direction sought with a large enough effect; inconclusive = small, poorly fitted or top-dose-only effect, or another doubt; inactive = no such curve, though single readings can be large; an effect the other way counts as inactive or inconclusive; also: nearly all actives have a fitted effect of over 55% in size
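Human tau K18 P301L (15 uM unlabeled, 0.24 uM Alexa 594-labeled) in 100 mM sodium acetate pH 7 with 20 uM heparin, 6 hr at 37 C. ThT 30 uM added, 1 hr ambient; Alexa 594 FP and total fluorescence read at 555/632 nm.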
Tau fibril ThT: blocks human tau fibril formation measured by thioflavin T. P10636. recombinant tau K18 P301L, heparin-induced fibrillization, ThT fluorescence. Potency, µM (series often up to 57.4 µM), for inactives: top-dose activity, negative = inhibition, most hits filed as inhibitors. 270,000 compounds, 2.1% hits. AID 1460; active = well fitted curve in the direction sought with a large enough effect; inconclusive = small, poorly fitted or top-dose-only effect, or another doubt; inactive = no such curve, though single readings can be large; an effect the other way counts as inactive or inconclusive; also: nearly all actives have a fitted effect of over 55% in size
Target sequence (P10636 561-689 P618L limits assumed): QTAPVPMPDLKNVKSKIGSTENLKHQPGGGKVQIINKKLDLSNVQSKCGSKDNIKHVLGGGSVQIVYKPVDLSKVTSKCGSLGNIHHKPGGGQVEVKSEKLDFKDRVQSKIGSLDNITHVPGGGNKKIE
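K18 P301L tau (15 uM + 0.24 uM Alexa 594-tagged), heparin 20 uM, NaOAc pH 7, 6 h 37 C; ThT 30 uM, 1 h RT, ex 450/em 510 nm.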
Tau fibril FP: inhibitors of human tau fibril formation; P10636; AID 1468; K18 P301L tau heparin fibrillization, Alexa594 FP, 6 h; 280,000 compounds, 0.39% hits; Potency, µM (highest dose often 57.7 µM), inactives show at the highest dose activity, negative = inhibition, most hits filed as inhibitors; active = well fitted curve in the direction sought with a large enough effect; inconclusive = small, poorly fitted or top-dose-only effect, or another doubt; inactive = no such curve, though single readings can be large; an effect the other way counts as inactive or inconclusive; also: nearly all actives have a fitted effect of over 55% in size
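Heparin (20 uM) drove fibril formation of recombinant tau K18 P301L, 15 uM unlabeled with 0.24 uM Alexa 594 label, for 6 hr at 37 C in 100 mM sodium acetate pH 7. Fluorescence polarization (555/632 nm) read 1 hr after 30 uM ThT.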
HPGD inh: blocks human HPGD enzyme activity; purified HPGD, NADH fluorescence kinetic, PGE2 substrate; Potency, µM, for inactives: at the highest dose activity change, negative = inhibition, actives largely listed as inhibitors; 150,000 compounds, 4.3% hits; AID 894; P15428
Target sequence (P15428 whole entry, looked up): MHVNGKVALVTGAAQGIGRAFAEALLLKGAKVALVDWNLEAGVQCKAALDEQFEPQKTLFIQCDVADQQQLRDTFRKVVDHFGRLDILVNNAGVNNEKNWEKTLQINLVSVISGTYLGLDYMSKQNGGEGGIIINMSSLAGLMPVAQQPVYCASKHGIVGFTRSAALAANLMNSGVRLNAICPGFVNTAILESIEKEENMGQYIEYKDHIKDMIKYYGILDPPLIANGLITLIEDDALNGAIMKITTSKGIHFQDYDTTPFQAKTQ
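20 nM HPGD preincubated 15 min at room temperature with compound in 50 mM Tris-HCl pH 8, 0.01% Tween 20. Started with 1 mM NAD+ and 30 uM prostaglandin E2; NADH fluorescence (360/450 nm) read 5 times over 30-s intervals, last minus first.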
ALDH1A1 block: inhibitors of human aldehyde dehydrogenase 1A1 | 220,000 compounds, 7.3% hits | Potency, µM (top dose mostly 75.3 µM), without a hit: at the top dose activity, negative = inhibition, actives largely listed as inhibitors | Purified ALDH1A1, NADH fluorescence, propionaldehyde substrate | P00352;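 also: plate controls were no enzyme wells and a reference inhibitor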
An asterisk follows results filed as active; ? = inconclusive; · = not tested or not shown; [ ] = remark or other dose. Unless noted, calls follow the shape of the dose curve; as a rule, active = well fitted inhibition curve with a large enough effect (not every such curve was filed as active); inconclusive = small, poorly fitted or top-dose-only effect, or another doubt; inactive = no such curve, though single readings can be large or run the other way. Unless noted, % is scaled to controls: 0 for no effect and ±100 for the full control effect; potency is read from the fitted curve at half-maximal effect.

SMILES | KDM4E inh | Tau fluor counter | Tau fibril ThT | Tau fibril FP | HPGD inh | ALDH1A1 block
Cc1cc(=O)n2[nH]c(C)cc2n1 | ? | -12% | -11% | -3% | · | -12%
CC1CCN(S(=O)(=O)c2ccc(NN=C(C#N)C#N)cc2)CC1 | 7% | ? | 14µM* | -2% | -22% | ?
N#CC1=C(N)Oc2c(c(=O)sc3ccccc23)C1c1ccncc1 (configuration not stated) | -10% | -17% | ? | 6% | · | -1%
Cc1nc2ccc(Nc3nc4cc(S(=O)(=O)N5CCOCC5)ccc4o3)cc2s1 | -27% | ? | ? | -8% | 8.9µM* | 3.5µM*
CC(=O)OCC(N)C(=O)c1ccccc1 (configuration not stated) | · | 0% | -2% | 3% | -1% | -17%
O=c1c2ccccc2[se]n1-c1ccccc1 | 0.4µM* | ? | ? | ? | 0.63µM* | 0.22µM*
c1cc(CCN2CCCCC2)ccn1 | · | · | · | · | -5% | 11%[13.5 µM]
CCC(C)n1c(C)cc(C(N)=O)c1C (configuration not stated) | -8% | -4% | -8% | -2% | · | 6%
COc1ccc(C=O)cc1OC | · | · | · | · | -14% | 11µM*
Cc1ccc(O)c(C(CCN(C(C)C)C(C)C)c2ccccc2)c1 (configuration not stated) | 7% | -3% | 1% | -4% | -9% | 6%
COc1ccc2o/c(=N\O)c(C(=O)Nc3ccc(C)cc3)cc2c1 | 17% | -24% | 16µM* | -12% | · | ?
COc1cc2c(cc1OC)[C@@]13CCN4CC5=CCO[C@H](CC(=O)O)[C@@H]([C@H]1N2)[C@H]5C[C@H]43 | · | · | · | · | -11% | 17%[13.5 µM]
COc1ccccc1CN1CCCC2(CCN(C(=O)Oc3ccccc3)CC2)C1 | · | · | · | · | -5% | -10%
Cc1ccc(/C=C2/C(=O)NC(=O)N(CCc3ccc(F)cc3)C2=O)s1 | -11% | -4% | ? | 2% | 7.1µM* | ?
Cc1cc(/C=C2\C(=O)NC(=O)N(Cc3ccccc3Cl)C2=O)c(C)n1-c1ccc(C(=O)O)cc1 | -19% | -16% | ? | ? | · | ?
COC(=O)CCCc1[se]c2ccccc2c1I | · | -20%[81.3 µM] | ? | -4%[81.3 µM] | 22µM* | 32µM*
C=C(CC1CC(O)[C@]2(C)OC3CC4OC5C[C@]6(C)O[C@]7(C)CCC8OC9C[C@]%10(C)OC%11C(C)=CC(=O)OC%11CC%10OC9C[C@@H](C)C8OC7CC6O[C@]5(C)C/C=C\C4OC3CC2O1)C(=O)O (some centres not stated) | 2% | 8% | -11% | 9% | · | 4µM*
Cc1ccccc1Nc1c(-c2ccc(Br)cc2O)nc2sccn12 | · | ? | -2% | 1% | · | ·
O=C(NCP(=O)(O)O)c1cccnc1 | · | · | · | · | -4% | 7%[13.5 µM]
O=c1[nH]c(O)c(N=Nc2cc([N+](=O)[O-])ccc2O)c(=O)[nH]1 | 165% | -17% | 14µM* | -5% | · | 20µM*
CCCCC/C=C\C/C=C\C/C=C\C/C=C\CCCC(=O)OCCN | · | -4% | ? | 3% | -13% | ?
Cc1ccc(C)c(Cn2c(C(=O)O)c(C=O)c3ccccc32)c1 | -15% | 3% | 0% | 7% | · | 19µM*
O=C1CC(c2ccccc2)CC(O)=C1C=NCCN1CCN(C(=O)Cc2ccccc2)CC1 (configuration not stated) | 5% | -6% | -12% | 7% | -7% | -7%
CCCCCCCC(=O)NC(Oc1ccccc1[N+](=O)[O-])C(Cl)(Cl)Cl (configuration not stated) | 1% | -15% | -7% | 1% | 10µM* | -6%
CCOP(=O)(OCC)C(NC(=O)c1cccc(C)c1)C(Cl)(Cl)Cl (configuration not stated) | -7% | 11% | 6% | 10% | · | 3%
SMILES | KDM4E inh | Tau fluor counter | Tau fibril ThT | Tau fibril FP | HPGD inh | ALDH1A1 block
CC[C@@H](CO)NC(=O)[C@@H]1C=C2c3cccc4[nH]cc(c34)C[C@H]2N(C)C1 | · | 3% | ? | -7% | · | 3.5µM*
c1ccc(-c2cc3c(nc2-c2ccccc2)CCNC3)cc1 | · | -2%[11.6 µM] | -1%[11.5 µM] | -4%[11.6 µM] | · | 1%[13.5 µM]
CCN(CC)c1ccc(C=C2C(=O)NC(=S)NC2=O)cc1 | ? | ? | ? | -7% | · | 0.11µM*
CN1c2ccc([N+](=O)[O-])cc2CC2(C(=O)NC(=O)N(c3ccc(Br)cc3)C2=O)C1c1ccccc1 (configuration not stated) | 1% | -14% | 16µM* | -1% | -14% | -9%
O=C(Oc1ccc(S(=O)(=O)F)cc1F)c1ccccc1Cl | · | · | · | · | -14% | 0%[13.5 µM]
COC(=O)/C(C)=C\CC12OC(C)(C)C3CC(C=C4C(=O)c5c(OC)c6c(c(CC=C(C)C)c5OC431)OC(C)(CCC=C(C)C)C=C6)C2=O (configuration not stated) | ? | -22% | 28µM* | ? | -21% | ?
BrCCBr | · | · | · | · | -3% | 5%
CC(=O)Oc1c2c(c(CC=C(C)C)c3c1C(=O)C1=CC4CC5C(C)(C)OC(C/C=C(\C)C(=O)O)(C4=O)[C@]15O3)OC(C)(CCC=C(C)C)C=C2 (some centres not stated) | -15% | ? | 7.1µM* | 10µM* | 28µM* | ?
Cc1cccc(-n2c(O)c(/C=N/NC(=O)c3ccncc3)c(=O)[nH]c2=O)c1 | ? | 3% | -2% | 8% | · | ·
NNc1nncn1N | · | · | · | · | -11% | -8%[13.5 µM]
COc1ccc(N/N=C/c2c(O)n(-c3ccc(C)c(C)c3)c(=O)[nH]c2=O)cc1 | ? | -25% | 18µM* | ? | ? | 1.6µM*
O=C1NC(=O)N(Cc2ccccc2)C(=O)/C1=C/N1CCCc2ccccc21 | ? | -24% | 10µM* | ? | -24% | 8.9µM*
O=C(Oc1ccc2ccc(OC(=O)N3CCCCCC3)cc2c1)N1CCCCCC1 | 7% | -11% | ? | 4% | -9% | -9%
CC(C)Br | · | · | · | · | -3% | 10%
CC(=O)OC1=CC2=CC[C@H]3[C@H]4CCC(=O)[C@@]4(C)CC(=O)[C@]3(S)[C@]2(C)CC1 | · | · | · | · | -4% | 4.5µM*
O=C1NC(=O)N(c2cccc(F)c2)C(=O)/C1=C/c1ccc(N2CCOCC2)cc1 | ? | -22% | ? | -8% | · | 5µM*
COc1ccccc1CCNCc1ccc(OC)c(OC)c1OC | 5.6µM* | 0% | 0% | -1% | · | ?
CC(=O)O[C@H]1CC[C@H]2[C@@H]3CCC4=C[C@@H](C5SCCS5)[C@H](OC(C)=O)C[C@]4(C)[C@H]3CC[C@@]12C | · | · | · | · | -17% | -15%[13.5 µM]
Cc1cc(O)c2c(c1)C(=O)c1cc(O)cc(O)c1C2=O | 3% | 16µM*[quencher] | 10µM* | 11% | -29% | 22µM*
Nc1ccc(S(=O)(=O)c2ccc(NCN3C(=O)NC(=O)C(=O)C3=O)cc2)cc1 | · | · | · | · | -18% | 9%[13.5 µM]
CCCCCCCCCCCCC/C=C/[C@@H](O)[C@@H](N)COP(=O)([O-])OCC[N+](C)(C)C | 6% | -12% | 1% | -3% | -13% | 1%
